One experiment has as its system CRL-7250. The experiment in a line: Cytotoxic Profiling of Annotated Libraries Using Quantitative High-Throughput Screening (AID 1296008). As to conditions: Five cell lines viability, CellTiter-Glo ATP luminescence, 48-72 h; max response: stronger effect = lower value. In short, it runs like this: (§1)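 Compounds were pin-transferred onto cells and incubated 48 or 72 hr at 37 degree Celsius, 95% humidity. CellTiter-Glo was added, plates sat 10 min at room temperature, then ATP-coupled luminescence was imaged as the viability read-out.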

The next experiment concerns HEK293. Described as above. To be noted: Five cell lines viability, CellTiter-Glo ATP luminescence, 48-72 h; max response: stronger effect = lower value. In short, it runs like this: as §1
Experiment [1] relates to HaCat. The experiment is described as above. To be noted: Five cell lines viability, CellTiter-Glo ATP luminescence, 48-72 h; max response: stronger effect = lower value. In short, it runs like this: as §1
The next experiment relates to KB-3-1. Described as above. To be noted: Five cell lines viability, CellTiter-Glo ATP luminescence, 48-72 h; max response: stronger effect = lower value. In a few lines: as §1
Experiment [2] deals with NIH3T3. The experiment is described as above. As to conditions: Five cell lines viability, CellTiter-Glo ATP luminescence, 48-72 h; max response: stronger effect = lower value. In short, it runs like this:
as §1

The test system of experiment [3] is HACAT. The experiment in a line: qHTS assay to identify novel small-molecules to repurpose for Merkel cell carcinoma treatment (AID 1296009). As to conditions: MCC and control cell lines, CellTiter-Glo viability, 72 h; at 44.8 µM (top of the series) unless noted. In short, it runs like this:
(§2)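 Viability readout: ATP luminescence (CellTiter-Glo) after 72 hr drug exposure at 37 degree celsius. Dose-response format was 8 points for NPC and 11 points for MIPE; data normalized to in-plate controls.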

A further experiment relates to MCC-13. Described as above. As to conditions: MCC and control cell lines, CellTiter-Glo viability, 72 h; series mostly up to 46 µM. In short, it runs like this: as §2
The next experiment relates to MCC-26. The description is as above. As to conditions: MCC and control cell lines, CellTiter-Glo viability, 72 h; series mostly up to 46 µM. In short, it runs like this: as §2
A further experiment relates to MKL-1. Described as above. As to conditions: MCC and control cell lines, CellTiter-Glo viability, 72 h; series mostly up to 46 µM. In short, it runs like this:
as §2

The next experiment concerns MKL-2. The experiment is described as above. As to conditions: MCC and control cell lines, CellTiter-Glo viability, 72 h; series mostly up to 46 µM. In a few lines:
as §2

Another experiment deals with UISO. The description is as above. As to conditions: MCC and control cell lines, CellTiter-Glo viability, 72 h; series mostly up to 46 µM. In a few lines: as §2
The subject of another experiment is WaGa. The description is as above. As to conditions: MCC and control cell lines, CellTiter-Glo viability, 72 h; series mostly up to 46 µM. In a few lines: as §2
The test system of experiment [4] is NIH3T3. The description is as above. To be noted: MCC and control cell lines, CellTiter-Glo viability, 72 h; at 44.8 µM (top of the series) unless noted. In short, it runs like this: as §2
A further experiment relates to HEK293T. The experiment is described as above. To be noted: MCC and control cell lines, CellTiter-Glo viability, 72 h; series mostly up to 44.8 µM. In short, it runs like this:
as §2

Records with an inconclusive call do not appear. A number with no mark means an inactive call. The source made the active and inactive calls. The call rests on the fitted dose curve; in most records, active means well fitted inhibition curve with a large enough effect; inconclusive means small, poorly fitted or top-dose-only effect; inactive means flat fitted curve, though single readings scatter.
Further: nearly all actives have a fitted effect of over 60% in size.
On the % scale 0 is the no-effect control and ±100 the full control effect; potency means the concentration at half of the fitted maximal effect.

As for `CC(=O)N1CCN(c2ccc(OCc3nn(C)c(C)c3-c3cccc4c(CCCOc5cccc6ccccc56)c(C(=O)O)n(Cc5cccnc5)c34)cc2)CC1`, the outcome with CRL-7250, in the experiment on HaCat [1], in the experiment on KB-3-1 and in the experiment on HACAT [3] was inactive. The max response is -15.3% in the experiment with HEK293 and -8.89% in the experiment with NIH3T3 [2]. For the same compound, the Potency entry with MCC-13 is “inactive”. The Potency with MCC-26 was 16.6 µM (active); with MKL-1 it was 3.32 µM (active); with MKL-2, 0.296 µM (active); with UISO it was 1.18 µM (active); in the experiment on WaGa, 83.3 nM (active).

Turning to `Cc1ccc(O)c(C(CCN(C(C)C)C(C)C)c2ccccc2)c1` (stereo not given), the call in the experiment with CRL-7250, in the experiment with HaCat [1], in the experiment with KB-3-1, in the experiment with NIH3T3 [2], in the experiment with HACAT [3] and in the experiment with NIH3T3 [4] was inactive. In addition, the max response in the experiment with HEK293 is -19.9%. In addition, the Potency entry with MCC-13, in the experiment with MKL-1, in the experiment on MKL-2, in the experiment on UISO and in the experiment with WaGa was “inactive” throughout.

As to `CCN(C(=O)c1c(O)c2c(Cl)cccc2n(C)c1=O)c1ccccc1`, the Potency was 5.9 µM (active) in the experiment on CRL-7250 and 4.18 µM (active) in the experiment with HEK293. For the same compound, the call in the experiment on HaCat [1] and with HACAT [3] was inactive. Further, the values for the max response in the experiment on KB-3-1 and in the experiment on NIH3T3 [2] were 3.28% and -5.88%, respectively. In addition, the Potency result in the experiment on MCC-13, in the experiment on MCC-26, with MKL-1, in the experiment with MKL-2 and with WaGa was “inactive” in each case.

Take `C[C@H](NC(=O)Cc1cc(F)cc(F)c1)C(=O)N[C@H](C(=O)OC(C)(C)C)c1ccccc1`: the max response in the experiment on CRL-7250 was -1.21%; with HEK293, -28.5%; in the experiment with KB-3-1, -8.93%; with NIH3T3 [2] it was -8.45%. The outcome in the experiment on HaCat [1] and in the experiment with HACAT [3] was inactive. The Potency result with MCC-13, in the experiment with MCC-26, in the experiment with MKL-1, in the experiment with MKL-2, with UISO and with WaGa was “inactive” throughout.

Turning to `OC[C@@H](O)[C@@H](O)[C@H](O)[C@@H](O)CO`, the results for the max response in the experiment with CRL-7250, with HEK293 and in the experiment with NIH3T3 [2] were 0.947%, 2.06% and -2.12%, respectively. Further, the call in the experiment with HaCat [1], in the experiment on KB-3-1 and with HACAT [3] was inactive. The Potency entry in the experiment on MCC-13, in the experiment on MCC-26, in the experiment on MKL-1, in the experiment with MKL-2, in the experiment with UISO and in the experiment on WaGa was “inactive” each time.

Regarding `Nc1cccc2c1C(=O)N(C1CCC(=O)NC1=O)C2=O` (stereo not given), the max response with CRL-7250 is 1.13%; in the experiment with HEK293, -10.8%; in the experiment with KB-3-1, -7.31%; in the experiment with NIH3T3 [2] it was -1.24%. Moreover, the result with HaCat [1] and in the experiment on HACAT [3] was inactive. The Potency result in the experiment on MCC-13, with MCC-26, in the experiment on MKL-1, with MKL-2, in the experiment on UISO and in the experiment on WaGa was “inactive” throughout.

On to `C[C@@H]1C(=O)O[C@H]2CC34[C@H]5C[C@@H](C(C)(C)C)C36[C@H](OC(=O)[C@@H]6O)O[C@@]4(C(=O)O5)[C@]21O` (stereo not given in full), for which the result in the experiment with CRL-7250, in the experiment on HaCat [1], with NIH3T3 [2], in the experiment with HACAT [3] and in the experiment with NIH3T3 [4] was inactive. Besides, the max response with HEK293 was 3.06%; with KB-3-1, 2.09%. The Potency entry in the experiment on MCC-13 and with UISO was “inactive” throughout.

For the compound `COc1cc(C[C@@H](CO)[C@H](CO)Cc2ccc(O)c(OC)c2)ccc1O`, the results for the max response in the experiment on CRL-7250, in the experiment with HEK293 and in the experiment on KB-3-1 were -0.633%, -2.88% and 3.84%, respectively. Moreover, the compound was classed as inactive in the experiment on HaCat [1], in the experiment with NIH3T3 [2], in the experiment on HACAT [3] and in the experiment with NIH3T3 [4]. Besides, the Potency entry with MCC-13 and with MCC-26 was “inactive” each time. The Potency in the experiment with MKL-2 was 16.6 µM (active).

On to `O=C1NC(=O)[C@@H](c2cn3c4c(cccc24)CCC3)[C@H]1c1c[nH]c2ccccc12`, for which the Potency in the experiment with CRL-7250 is 13.2 µM (active); in the experiment on HEK293, 0.662 µM (active); in the experiment with KB-3-1 it was 833 nM (active); with NIH3T3 [2] it was 2.09 µM (active); with MCC-13 it was 3.32 µM (active); with MKL-2, 23.5 µM (active). Moreover, the Potency in the experiment with UISO was 1.18 µM (active). Moreover, the result in the experiment on HaCat [1] and with HACAT [3] was inactive.

As for `CC(=O)N[C@@H]1[C@H](O[C@@H]2c3ccc(c(Cl)c3)Oc3cc4cc(c3O[C@H]3O[C@H](CO)[C@@H](O)[C@H](O)[C@H]3NC(=O)CCCCCCCC(C)C)Oc3ccc(cc3Cl)C[C@H]3NC(=O)[C@H](N)c5ccc(O)c(c5)Oc5cc(O)cc(c5)[C@H](NC3=O)C(=O)N[C@H]4C(=O)N[C@H]3C(=O)N[C@@H]2C(=O)N[C@@H](C(=O)O)c2cc(O)cc(O[C@H]4O[C@H](CO)[C@@H](O)[C@H](O)[C@H]4O)c2-c2cc3ccc2O)O[C@H](CO)[C@@H](O)[C@@H]1O`, the outcome with CRL-7250, with HEK293 and in the experiment with KB-3-1 was inactive. In addition, the figures for the max response in the experiment on HaCat [1] and in the experiment on NIH3T3 [2] were 2.16% and 4.41%, respectively. Moreover, the Potency result in the experiment with HEK293T, with MCC-13, in the experiment with MCC-26, in the experiment on MKL-1, with MKL-2 and in the experiment on UISO was “inactive” in each case. In addition, the Potency result with WaGa was “inactive”.

On to `N#Cc1c(NC(=O)c2cccc3ccccc23)sc2c1CCCC2`, for which the Potency in the experiment on CRL-7250 is 1.32 µM (active); in the experiment on HEK293 it was 0.372 µM (active); with KB-3-1, 469 nM (active); with NIH3T3 [2] it was 0.332 µM (active); in the experiment on UISO, 1.05 µM (active). Further, the outcome in the experiment on HaCat [1] and in the experiment on HACAT [3] was inactive.

As for `Cc1cc(O)c2c(c1)C(=O)c1cccc(O)c1C2=O`, the result in the experiment with CRL-7250 and in the experiment on HEK293 was inactive. Further, the max response is -2.05% in the experiment with HaCat [1], 4.24% in the experiment with KB-3-1 and 4.67% with NIH3T3 [2]. Further, the Potency result in the experiment on HEK293T, in the experiment with MCC-13, with MCC-26, with MKL-1, in the experiment on MKL-2 and in the experiment with UISO was “inactive” throughout. Besides, the Potency result in the experiment with WaGa is “inactive”.

For `C=CC[C@@H]1C=C(C)C[C@H](C)C[C@H](OC)[C@H]2O[C@@](O)(C(=O)C(=O)N3CCCC[C@H]3C(=O)O[C@H](C(C)=C[C@@H]3CC[C@H](O)[C@H](OC)C3)[C@@H](C)[C@@H](O)CC1=O)[C@@H](C)C[C@@H]2OC`, the max response in the experiment on CRL-7250 was -10%. Besides, the Potency in the experiment with HEK293 was 7.43 µM (active). Also, the compound was classed as inactive with HaCat [1], in the experiment on KB-3-1, in the experiment with NIH3T3 [2], in the experiment on HACAT [3] and with NIH3T3 [4]. In addition, the Potency entry in the experiment with MCC-26 was “inactive”.

As to `C=Cc1c(C)c2cc3nc(cc4[nH]c(cc5nc(cc1[nH]2)C(C)=C5CCC(=O)O)c(CCC(=O)OC)c4C)[C@@]1(C)C3=CC=C(C(=O)OC)[C@H]1C(=O)OC`, the values for the max response in the experiment with CRL-7250 and with NIH3T3 [2] were 1.72% and 4.13%, respectively. Further, the Potency with HEK293 is 11.8 µM (active); in the experiment on MCC-26, 2.96 µM (active); with MKL-1, 0.0469 µM (active); in the experiment with MKL-2, 0.0418 µM (active); in the experiment on UISO it was 0.469 µM (active). Further, the outcome in the experiment on HaCat [1], in the experiment with KB-3-1 and in the experiment with HACAT [3] was inactive.

As to `COC(=O)[C@H](CCCN=C(N)N)NS(=O)(=O)c1ccc(C)cc1`, the call with CRL-7250 and in the experiment on HEK293 was inactive. Moreover, the max response in the experiment on HaCat [1] was 0.0008%; in the experiment on KB-3-1, -0.67%; in the experiment with NIH3T3 [2], 2.63%. The Potency result with HEK293T, with MCC-13, with MCC-26, with MKL-1, in the experiment on MKL-2 and in the experiment with UISO was “inactive” in each case. Also, the Potency result in the experiment with WaGa is “inactive”.

(Values after PubChem BioAssay (NCATS).)
